Results taken from PubChem BioAssay (NCATS).
Records with an inconclusive call do not appear. The source made the active and inactive calls. Unless noted, calls follow the shape of the dose curve; as a rule, active = well fitted curve in the direction sought with a large enough effect; inconclusive = small, poorly fitted or top-dose-only effect, or another doubt; inactive = no such curve, though single readings can be large; an effect the other way counts as inactive or inconclusive.

Legend:
[1] = molecular target: Cytochrome P450 2D6 (Homo sapiens) (UniProt P10635); assay: qHTS for inhibitors of CYP2D6 against the NCATS DSHEA and TCM libraries (AID 1919972); conditions: CYP2D6 enzymatic inhibition, luminescence qHTS; also: potency is read from the fitted curve at half-maximal effect
Method in brief: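 Luminescent P450-Glo read-out of CYP2D6 turnover of a luciferin substrate after NADPH-driven reaction of 30-45 min at room temperature. Compounds were first preincubated 15 min with enzyme at titrated concentrations; quinidine was the intraplate control.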

[2] = molecular target: Cytochrome P450 2C19 (Homo sapiens) (UniProt P33261); assay: qHTS for inhibitors of CYP2C19 against the NCATS DSHEA and TCM libraries (AID 1919974); conditions: CYP2C19 enzyme inhibition, luminescence qHTS;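 also: luminescence from luciferin released by CYP2C19 oxidation of a pro-luciferin substrate; potency is read from the fitted curve at half-maximal effect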
Method in brief: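 Read-out is luminescence after P450-Glo detection (30 min, RT). Before that: 15 min compound–enzyme preincubation, then 30-45 min reaction with 1x NADPH regeneration solution, substrate concentration isoform-specific.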

[3] = KB-3-1 P-gp reporter qHTS against the NCATS DSHEA and TCM libraries (AID 1919975); also: 0% is about no effect
Method in brief: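 Cell viability by CellTiter-Glo luminescence following ~72 h compound exposure (concentration-response). Uses parental, non-P-gp-overexpressing KB-3-1 line, 500 cells/well in DMEM/10% FBS, attached ~4 h before dosing.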

[4] = molecular target: Cytochrome P450 1A2 (Homo sapiens) (UniProt P05177); assay: qHTS for inhibitors of CYPIA2 against the NCATS DSHEA and TCM libraries (AID 1919976); conditions: recombinant CYP1A2 enzyme activity, luminescence; also: potency is read from the fitted curve at half-maximal effect
Method in brief: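 CYP1A2 + luciferin substrate, 100 mM KPO4-type buffer; cmpd 15 min RT; 1x NADPH regen, 30-45 min RT dark; detection reagent 30 min RT; luminescence. Minus-enzyme wells as background; furafylline intraplate control.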

[5] = KB-8-5-11 P-gp reporter qHTS against the NCATS DSHEA and TCM libraries (AID 1919977); also: 0% is about no effect
Method in brief: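 CellTiter-Glo luminescence measured viability after ~72 h exposure (37C, 5% CO2) of KB-8-5-11 cervical adenocarcinoma cells overexpressing P-gp. Colchicine was omitted during assay. Substances were tested as titrations.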

[6] = qHTS Counterscreen for compound interference against the NCATS DSHEA and TCM libraries (AID 1919978); conditions: firefly luciferase detection reagent interference, luminescence;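 also: compounds preincubated with 1 µM D-luciferin or buffer before detection reagent; % of control where 0% means no effect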
Method in brief: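 With 1 uM D-luciferin or phosphate buffer only, compounds at final 19.5 nM–39.8 uM were incubated for 15 min at room temperature. Luciferase detection reagent was then added, and luminescence was measured after a further 30 min at room temperature.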

[7] = Dual reporter qHTS for agonist of Pregnane X Receptor (hPXR) against the NCATS DSHEA and TCM libraries: Fluorescence readout (AID 1920058); also: 0% is about no effect
Method in brief: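 HepG2 hPXR-Luc, 2000 cells/well, 5 h attach; cpds ~24 h, 37 °C/5% CO2; CellTiter-Fluor 1 h; fluor. Ex/Em 405/540 nm = viability.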

[8] = molecular target: Nuclear receptor subfamily 1 group I member 2 (Homo sapiens) (UniProt O75469); assay: Dual reporter qHTS for antagonist of Pregnane X Receptor (hPXR) against the NCATS DSHEA and TCM libraries: Luminescence Readout (AID 1920060);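 also: HepG2 cells carrying hPXR luciferase reporter stimulated with rifampicin at 2 µM; 0% is about no effect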
Method in brief: (§1)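 In antagonist mode, 2 uM rifampicin was added to hPXR-Luc HepG2 cells alongside test substances, incubated 24 h at 37 C; luminescence gave reporter activity, and CellTiter-Fluor fluorescence (405/540 nm) gave viability.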

[9] = Dual reporter qHTS for antagonist of Pregnane X Receptor (hPXR) against the NCATS DSHEA and TCM libraries: Fluorescence Readout (AID 1920061); also: 0% is about no effect
Method in brief: as §1

[10] = qHTS profiling for inhibitors of Plasmodium falciparum proliferation (AID 504749); also: potency is read from the fitted curve at half-maximal effect;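 as to activity, negative = inhibition: 0% = DMSO vehicle and full inhibition = artemisinin control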; as to all read-outs here: nearly all actives have a fitted effect of over 60% in size; conditions: P. falciparum in erythrocytes, SYBR Green DNA, 72 h; for activity, negative = inhibition: at 28.7 µM (top of the series)
Method in brief: (§2)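 Infected RBCs, 0.3% parasitemia/2.5% Hct final; cpd 72 h, 37 C, 5% CO2; lysis buffer with saponin/triton/SYBR Green I, o/n RT dark; FI 485/535; norm. to artemisinin (0.29 uM) and DMSO.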

3D7 = assay: as above; conditions: P. falciparum in erythrocytes, SYBR Green DNA, 72 h; series mostly up to 28.7 µM
Method in brief: as §2

7G8 = assay: as above; conditions: P. falciparum in erythrocytes, SYBR Green DNA, 72 h; series mostly up to 28.7 µM
Method in brief: as §2

AA1029 = assay: as above; conditions: P. falciparum in erythrocytes, SYBR Green DNA, 72 h; series mostly up to 28.7 µM
Method in brief: as §2

AS120 = assay: as above; conditions: P. falciparum in erythrocytes, SYBR Green DNA, 72 h; series mostly up to 28.7 µM
Method in brief: as §2

ATS189 = assay: as above; conditions: P. falciparum in erythrocytes, SYBR Green DNA, 72 h; series mostly up to 28.7 µM
Method in brief: as §2

[11] = Quantitative High-Throughput drug screen in 47 multiple myeloma cell lines against the NCATS MIPE library collection: OPM2_DSMZ cell viability assay (AID 1919872); also: nearly all actives have a fitted effect of over 30% in size
Method in brief: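 Inhibition of cell viability is measured here. Each line was plated at 500 cells per well, treated with MIPE 4.0 drugs, kept 48 hours at 37C, then assayed for ATP content by CellTiter-Glo luminescence.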

[12] = qHTS drug screen for cell cycle checkpoint inhibitors in PARPi-resistant BRCA-mutant ovarian cancer cell lines. (AID 1963452; calls by dose curve); conditions: PEO1/OlaR viability, CellTiter-Glo luminescence, 96 h, stronger effect = lower value
Method in brief: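 PEO1, PEO4 and PEO1/OlaR ovarian cancer cells, 600 per well, exposed 96 h at 37C to a dilution series. Viability read by CellTiter-Glo luminescence, normalized to DMSO and empty wells; activity summarized as Z-AUC.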

[13] = measured here: PEO1 parental Z-AUC

Chain of Nuclear receptor subfamily 1 group I member 2 (Homo sapiens) (O75469 whole entry, looked up): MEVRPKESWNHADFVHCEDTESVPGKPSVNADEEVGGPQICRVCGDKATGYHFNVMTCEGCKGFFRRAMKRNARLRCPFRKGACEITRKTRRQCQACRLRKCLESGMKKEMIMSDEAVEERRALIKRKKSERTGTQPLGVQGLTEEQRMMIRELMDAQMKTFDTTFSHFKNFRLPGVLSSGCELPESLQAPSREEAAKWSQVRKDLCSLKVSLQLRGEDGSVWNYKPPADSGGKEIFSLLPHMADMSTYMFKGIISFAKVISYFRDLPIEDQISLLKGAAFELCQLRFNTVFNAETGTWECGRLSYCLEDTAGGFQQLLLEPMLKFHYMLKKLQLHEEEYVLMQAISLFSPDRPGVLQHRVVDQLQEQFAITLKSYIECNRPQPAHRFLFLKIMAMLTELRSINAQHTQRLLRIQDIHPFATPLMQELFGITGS
Chain of Cytochrome P450 2C19 (Homo sapiens) (P33261 whole entry, looked up, canonical isoform): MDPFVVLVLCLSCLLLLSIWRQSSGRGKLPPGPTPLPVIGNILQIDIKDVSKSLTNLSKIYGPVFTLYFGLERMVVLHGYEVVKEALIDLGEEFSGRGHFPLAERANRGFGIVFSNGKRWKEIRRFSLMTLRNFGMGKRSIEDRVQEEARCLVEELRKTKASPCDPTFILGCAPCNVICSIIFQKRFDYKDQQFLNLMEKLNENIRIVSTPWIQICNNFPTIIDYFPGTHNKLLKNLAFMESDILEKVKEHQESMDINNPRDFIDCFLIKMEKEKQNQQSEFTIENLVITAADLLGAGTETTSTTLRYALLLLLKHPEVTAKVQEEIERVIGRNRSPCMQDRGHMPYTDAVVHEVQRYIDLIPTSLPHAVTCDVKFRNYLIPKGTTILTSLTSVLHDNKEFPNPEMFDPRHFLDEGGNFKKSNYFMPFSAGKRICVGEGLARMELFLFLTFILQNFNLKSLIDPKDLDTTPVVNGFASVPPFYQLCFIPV
Chain of Cytochrome P450 2D6 (Homo sapiens) (P10635 whole entry, looked up): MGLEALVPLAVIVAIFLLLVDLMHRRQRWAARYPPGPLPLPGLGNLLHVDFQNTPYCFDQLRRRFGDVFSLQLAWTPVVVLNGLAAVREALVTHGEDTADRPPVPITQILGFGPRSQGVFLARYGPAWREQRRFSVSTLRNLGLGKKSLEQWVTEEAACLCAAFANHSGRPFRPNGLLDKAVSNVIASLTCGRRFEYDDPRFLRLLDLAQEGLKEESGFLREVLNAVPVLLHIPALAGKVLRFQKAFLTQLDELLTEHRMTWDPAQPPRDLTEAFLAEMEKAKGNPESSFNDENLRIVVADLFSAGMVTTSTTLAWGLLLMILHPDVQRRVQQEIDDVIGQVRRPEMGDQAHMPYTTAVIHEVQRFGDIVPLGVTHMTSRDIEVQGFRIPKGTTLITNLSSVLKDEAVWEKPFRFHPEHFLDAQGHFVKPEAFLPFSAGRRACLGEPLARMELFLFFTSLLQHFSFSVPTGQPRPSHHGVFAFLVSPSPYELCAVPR
Chain of Cytochrome P450 1A2 (Homo sapiens) (P05177 whole entry, looked up): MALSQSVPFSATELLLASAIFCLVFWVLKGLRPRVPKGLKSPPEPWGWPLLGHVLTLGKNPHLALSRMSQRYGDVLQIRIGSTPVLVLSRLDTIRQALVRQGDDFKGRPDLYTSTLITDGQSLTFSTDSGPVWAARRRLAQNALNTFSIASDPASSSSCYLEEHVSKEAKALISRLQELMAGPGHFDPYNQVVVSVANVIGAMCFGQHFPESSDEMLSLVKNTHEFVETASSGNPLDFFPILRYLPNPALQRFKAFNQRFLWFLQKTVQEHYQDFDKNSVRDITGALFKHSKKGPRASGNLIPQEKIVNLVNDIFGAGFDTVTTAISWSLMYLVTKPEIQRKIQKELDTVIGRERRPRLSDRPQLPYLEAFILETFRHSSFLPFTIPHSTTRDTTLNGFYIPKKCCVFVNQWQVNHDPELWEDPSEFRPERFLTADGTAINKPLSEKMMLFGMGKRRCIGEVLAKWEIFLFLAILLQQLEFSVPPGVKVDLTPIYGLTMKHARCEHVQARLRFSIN

CC(C)=CCOc1c2occc2cc2ccc(=O)oc12
inactive: outcome [3] | outcome [5] | max response [6] 2.08% | outcome [7] | outcome [8] | outcome [9]
active: Potency [1] 1.78 µM | Potency [2] 12.6 µM | Potency [4] 1.26 µM

OCCOc1ccccc1
inactive: activity, negative = inhibition ([10]; parasite line A) 10.1% | activity, negative = inhibition ([10]; parasite line B) 6.31% | Potency (3D7) | Potency (7G8) | Potency (AA1029) | Potency (AS120) | Potency (ATS189)

COc1ccccc1N1CCNCC1
inactive: activity, negative = inhibition ([10]; parasite line A) -0.986% | activity, negative = inhibition ([10]; parasite line B) 0.847% | Potency (3D7) | Potency (7G8) | Potency (AA1029) | Potency (AS120) | Potency (ATS189)

O=C(NC(O)C(Cl)(Cl)Cl)NC(O)C(Cl)(Cl)Cl (centres undefined)
inactive: activity, negative = inhibition ([10]; parasite line A) -1.71% | activity, negative = inhibition ([10]; parasite line B) 6.79% | Potency (3D7) | Potency (7G8) | Potency (AA1029) | Potency (AS120) | Potency (ATS189)

FC(F)(F)c1cccc(C2=CCN(CCc3ccc4ccccc4c3)CC2)c1
inactive: activity, negative = inhibition ([10]; parasite line A) -13.7% | activity, negative = inhibition ([10]; parasite line B) -28.6% | Potency (3D7) | Potency (7G8) | Potency (AA1029) | Potency (AS120) | Potency (ATS189)

O=c1[nH]c2ccccc2n1CCCN1CCC(n2c(=O)[nH]c3cc(Cl)ccc32)CC1
0.892: Z-AUC [12, 13]
0.827: Z-AUC ([12]; measured here: PEO4 Z-AUC)
active: Potency ([10]; parasite line A) 11.2 µM | Potency (7G8) 1.41 µM | Potency (AS120) 5.01 µM
inactive: Potency [11] | Z-AUC [12] 1.58

Cc1ccc(-c2nc3ccc(C)cn3c2CC(=O)N(C)C)cc1
inactive: activity, negative = inhibition ([10]; parasite line A) -4.35% | activity, negative = inhibition ([10]; parasite line B) -1.84% | Potency (3D7) | Potency (7G8) | Potency (AA1029) | Potency (AS120) | Potency (ATS189)

CC(=O)[C@H]1CC[C@H]2[C@@H]3CC[C@H]4C[C@H](O)CC[C@]4(C)[C@H]3C(=O)C[C@]12C
inactive: activity, negative = inhibition ([10]; parasite line A) 10.2% | activity, negative = inhibition ([10]; parasite line B) 12.3% | Potency (3D7) | Potency (7G8) | Potency (AA1029) | Potency (AS120) | Potency (ATS189)

C[C@]12CCC(=O)C(O)=C1CC[C@@H]1[C@@H]2CC[C@]2(C)C(=O)CC[C@@H]12
inactive: Z-AUC [12] 0.873
1.06: Z-AUC ([12]; measured here: PEO4 Z-AUC)
1.02: Z-AUC [12, 13]

CCCC1CCCCN1 (centres undefined)
inactive: activity, negative = inhibition ([10]; parasite line A) 5.52% | activity, negative = inhibition ([10]; parasite line B) 3.92% | Potency (3D7) | Potency (7G8) | Potency (AA1029) | Potency (AS120) | Potency (ATS189)

O=[N+]([O-])c1cc([As](=O)(O)O)ccc1O
active: Potency ([10]; parasite line A) 3.98 µM | Potency ([10]; parasite line B) 3.16 µM | Potency (3D7) 3.98 µM | Potency (7G8) 3.98 µM | Potency (AA1029) 3.16 µM | Potency (AS120) 3.16 µM

Oc1cccc2cccnc12
inactive: activity, negative = inhibition ([10]; parasite line A) 4.36% | activity, negative = inhibition ([10]; parasite line B) -11.6% | Potency (3D7) | Potency (7G8) | Potency (AA1029) | Potency (AS120) | Potency (ATS189)

N#CC(C#N)=Cc1ccc(O)c(O)c1
inactive: activity, negative = inhibition ([10]; parasite line A) -14.1% | activity, negative = inhibition ([10]; parasite line B) -25.8% | Potency (3D7) | Potency (AA1029) | Potency (AS120) | Potency (ATS189)
active: Potency (7G8) 8.91 µM

CC(CCc1ccccc1)NC(C)C(O)c1ccc(O)cc1 (centres undefined)
inactive: activity, negative = inhibition ([10]; parasite line A) 8.41% | activity, negative = inhibition ([10]; parasite line B) 8.3% | Potency (3D7)

NP(N)(=O)NC(=O)c1ccc(F)cc1
inactive: activity, negative = inhibition ([10]; parasite line A) -1.33% | activity, negative = inhibition ([10]; parasite line B) 3.8% | Potency (3D7) | Potency (7G8) | Potency (AA1029) | Potency (AS120) | Potency (ATS189)

CN1C(=S)CN=C(c2ccccc2)c2cc(Cl)ccc21
inactive: activity, negative = inhibition ([10]; parasite line A) -4.94% | activity, negative = inhibition ([10]; parasite line B) 2.35% | Potency (3D7) | Potency (7G8) | Potency (AA1029) | Potency (AS120) | Potency (ATS189)

CCN(C(C)=O)c1cccc(-c2ccnc3c(C#N)cnn23)c1
inactive: activity, negative = inhibition ([10]; parasite line A) 6.76% | activity, negative = inhibition ([10]; parasite line B) 2.02% | Potency (3D7) | Potency (7G8) | Potency (AA1029) | Potency (AS120) | Potency (ATS189)

C=C1CC[C@@]2(O)[C@H]3Cc4ccc(O)c5c4[C@@]2(CCN3CC2CC2)[C@H]1O5
inactive: activity, negative = inhibition ([10]; parasite line A) 9.27% | activity, negative = inhibition ([10]; parasite line B) 12.8% | Potency (3D7) | Potency (7G8) | Potency (AA1029) | Potency (AS120) | Potency (ATS189)

N[C@@H]1C[C@H]1c1ccccc1
1.13: Z-AUC [12, 13]
inactive: Z-AUC [12] 0.628
0.895: Z-AUC ([12]; measured here: PEO4 Z-AUC)

CC[N+](CC)(CC)CC
inactive: activity, negative = inhibition ([10]; parasite line A) 15.6% | activity, negative = inhibition ([10]; parasite line B) 17.3% | Potency (3D7) | Potency (7G8) | Potency (AA1029) | Potency (AS120) | Potency (ATS189)

Cc1cccc(C)c1NC1=NCCCS1
active: Potency (7G8) 11.2 µM
inactive: activity, negative = inhibition ([10]; parasite line A) -16.9% | activity, negative = inhibition ([10]; parasite line B) -6.65% | Potency (3D7)

Oc1ccc(Cl)cc1Cc1ccccc1
inactive: activity, negative = inhibition ([10]; parasite line A) -17.6%
active: Potency (7G8) 2 µM | Potency (AS120) 8.91 µM

CCOP(=S)(OCC)Oc1cc(C)nc(C(C)C)n1
inactive: activity, negative = inhibition ([10]; parasite line A) 5.69% | activity, negative = inhibition ([10]; parasite line B) 9.55% | Potency (3D7) | Potency (7G8) | Potency (AA1029) | Potency (AS120) | Potency (ATS189)

CC[N+]1(C)CCCC(OC(=O)C(O)(c2ccccc2)c2ccccc2)C1 (centres undefined)
inactive: activity, negative = inhibition ([10]; parasite line A) -4.88% | activity, negative = inhibition ([10]; parasite line B) 2.86% | Potency (3D7) | Potency (7G8) | Potency (AA1029) | Potency (AS120) | Potency (ATS189)

CC(C)(C)NCC(O)c1cc(Cl)c(N)c(Cl)c1 (centres undefined)
inactive: activity, negative = inhibition ([10]; parasite line A) -4.99% | Potency (3D7)
active: Potency (7G8) 7.94 µM

Clc1cccc(N2CCNCC2)c1
inactive: activity, negative = inhibition ([10]; parasite line A) 9.32% | activity, negative = inhibition ([10]; parasite line B) 8.49% | Potency (3D7) | Potency (AA1029) | Potency (AS120) | Potency (ATS189)
